One experiment relates to PC49. The experiment in a line: qHTS profiling for inhibitors of Plasmodium falciparum proliferation (AID 504749).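 Further: 0% = DMSO vehicle and full inhibition = artemisinin control.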 The following applies: P. falciparum in erythrocytes, SYBR Green DNA, 72 h; series mostly up to 28.7 µM. The gist of the method:
(§1)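 Parasite proliferation within erythrocytes, 72 h exposure. Endpoint: SYBR Green I fluorescence after overnight lysis at room temperature. Controls: 0.29 uM artemisinin, DMSO.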
Background: In qHTS, concentration-response curves come from the screen itself.

The subject of another experiment is SC27B. Described as above. To be noted: P. falciparum in erythrocytes, SYBR Green DNA, 72 h; series mostly up to 28.7 µM. The gist of the method:
as §1

A further experiment has as its system TAB109. The experiment is described as above. To be noted: P. falciparum in erythrocytes, SYBR Green DNA, 72 h; series mostly up to 28.7 µM. The essentials: as §1
In another experiment the test system is TAB113. The experiment is described as above. The following applies: P. falciparum in erythrocytes, SYBR Green DNA, 72 h; series mostly up to 28.7 µM. The gist of the method:
as §1

Another experiment concerns TAB165. Described as above. To be noted: P. falciparum in erythrocytes, SYBR Green DNA, 72 h; series mostly up to 28.7 µM. The essentials: as §1
The next experiment deals with W2. The description is as above. The following applies: P. falciparum in erythrocytes, SYBR Green DNA, 72 h; series mostly up to 28.7 µM. The essentials: as §1
A further experiment deals with CRL-7250. The experiment can be described thus: Cytotoxic Profiling of Annotated Libraries Using Quantitative High-Throughput Screening (AID 1296008). Further: potency means the concentration at half of the fitted maximal effect. On max response: on the % scale 0 is the no-effect control and ±100 the full control effect. To be noted: Five cell lines viability, CellTiter-Glo ATP luminescence, 48-72 h; max response: stronger effect = lower value. The gist of the method: (§2)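 Compounds were pin-transferred onto cells and incubated 48 or 72 hr at 37 degree Celsius, 95% humidity. CellTiter-Glo was added, plates sat 10 min at room temperature, then ATP-coupled luminescence was imaged as the viability read-out.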
(In general: Cellular ATP, detected with luciferase, serves as a proxy for viable cell number.)

Another experiment relates to HEK293. The experiment is described as above. To be noted: Five cell lines viability, CellTiter-Glo ATP luminescence, 48-72 h; max response: stronger effect = lower value. The gist of the method:
as §2

Another experiment concerns HaCat. Described as above. The following applies: Five cell lines viability, CellTiter-Glo ATP luminescence, 48-72 h; max response: stronger effect = lower value. The essentials: as §2
A further experiment concerns KB-3-1. The description is as above. The following applies: Five cell lines viability, CellTiter-Glo ATP luminescence, 48-72 h; max response: stronger effect = lower value. The gist of the method: as §2

“And” between values parts separate entries of the source, which are not always exact repeats. Equal values may be shown once. Inconclusive results are not listed. A number with no mark means an inactive call. The source made the active and inactive calls. The call rests on the fitted dose curve; in most records, active means well fitted inhibition curve with a large enough effect; inconclusive means small, poorly fitted or top-dose-only effect; inactive means flat fitted curve, though single readings scatter.
Further: nearly all actives have a fitted effect of over 60% in size.

Take `CC(=O)N[C@@H](CS)C(=O)O`: the call with PC49, in the experiment on TAB109 and with HEK293 was inactive. Besides, the Potency result in the experiment with SC27B, with TAB113, in the experiment with TAB165 and with W2 was “inactive” in each case. Moreover, the max response is -25.8% with CRL-7250, -16.4% in the experiment on HaCat and 0.129% in the experiment on KB-3-1.

Turning to `COc1ccc2cccc(CCNC(C)=O)c2c1`, the max response with CRL-7250 was -2.32%; with HEK293, 4.38%; in the experiment with HaCat, -1.39%; in the experiment on KB-3-1, 2.52%.

As for `CC1(C)CCC[C@@]2(C)[C@@H]1CC[C@@]1(C)OC(=O)C[C@H]21`, the max response was 1.92% with CRL-7250, -1.67% in the experiment on HEK293 and 5.91% in the experiment on KB-3-1. Also, the compound was classed as inactive in the experiment on HaCat.

In the case of `O=C(O)c1ccccc1C(=O)Nc1ccc(-c2ccccc2)cc1`, the max response in the experiment on CRL-7250 is 4.68%; in the experiment on HEK293, -10.6%; in the experiment on KB-3-1, 9.98%. Further, the result in the experiment on HaCat and in the experiment on KB-3-1 was inactive.

For `CCN(CC)CCOc1ccc(C(=C(Cl)c2ccccc2)c2ccccc2)cc1`, the max response in the experiment with CRL-7250 is -5.74%; in the experiment with HaCat, -8.22%. Moreover, the outcome in the experiment on HEK293 and in the experiment with KB-3-1 was inactive.

For `CN(C[C@@H]1COCCO1)S(=O)(=O)Nc1ccc2ccc3ncc(-c4cnn(C)c4)cc3c(=O)c2c1`, the Potency in the experiment on CRL-7250 is 469 nM (active); with HEK293, 4.18 µM (active) and 6.51 µM (active); in the experiment on HaCat, 10.3 µM (active); in the experiment with KB-3-1, 7.43 µM (active).

Take `COc1ccc(-c2cc(=O)c3c(O)cc(O)cc3o2)cc1O`: the result in the experiment with CRL-7250 was inactive. The max response was -3.68% in the experiment with HEK293, 3.57% in the experiment with HaCat and -19.6% in the experiment with KB-3-1.

Regarding `CC(C(=O)O)c1ccc(-c2ccccc2)c(F)c1` (stereo not drawn), the max response was 2.91% with CRL-7250; 1.61% in the experiment on HEK293; -1.08% and -0.207% in the experiment on KB-3-1. For the same compound, the compound was classed as inactive in the experiment with HaCat.

Turning to `COc1ccc2c3c1OC1C[C@@H](O)C=C[C@@]31CCN(C)C2` (stereo partly drawn), the max response is -0.2% with CRL-7250, -3.03% with HEK293 and -3.8% in the experiment with KB-3-1. For the same compound, the call in the experiment with HaCat was inactive.

On to `CC(C)(C)COc1ccc(-n2cc(C(=O)O)cn2)cc1C#N`, for which the compound was called inactive in the experiment with CRL-7250 and in the experiment on HaCat. Besides, the max response in the experiment with HEK293 was 3.28%; in the experiment with KB-3-1 it was 7.58%.

For the compound `O=C(OCC#CCSc1nnc(-c2cccc3ccccc23)o1)c1cc2ccccc2s1`, the max response in the experiment with CRL-7250 is 3.01%; in the experiment on HaCat it was -10.9%; with KB-3-1, -5.32%. The compound was called inactive with HEK293.

Consider `CC(C)n1nc(-c2ccc3oc(N)nc3c2)c2c(N)ncnc21`, for which the Potency with CRL-7250 was 1 nM (active) and 58 nM (active); with HEK293 it was 1.7 nM (active) and 82 nM (active); in the experiment on HaCat, 3.26 µM (active); with KB-3-1, 7.4 nM (active) and 116 nM (active).

With `C[N+]1(C)[C@@H]2CC(OC(=O)[C@H](CO)c3ccccc3)C[C@H]1[C@H]1O[C@@H]12` (stereo partly drawn), the max response with CRL-7250 was 4.18%; with KB-3-1, 2.27%. In addition, the compound was called inactive in the experiment on HEK293 and in the experiment with HaCat.

For `Cc1cnc(C(=O)O)c[n+]1[O-]`, the outcome in the experiment with PC49, in the experiment with TAB109, in the experiment with HEK293, in the experiment with HaCat and with KB-3-1 was inactive. The Potency result in the experiment with SC27B, in the experiment with TAB113, with TAB165 and in the experiment with W2 was “inactive” throughout. Further, the max response with CRL-7250 is 4.3%; in the experiment on KB-3-1, 1.54% and 2.87% and -1.62%.

On to `CO[C@H]1C(=O)[C@]2(C)[C@@H](OC)C[C@H]3OC[C@@]3(OC(C)=O)[C@H]2[C@H](OC(=O)c2ccccc2)[C@]2(O)C[C@H](OC(=O)[C@H](O)[C@@H](NC(=O)OC(C)(C)C)c3ccccc3)C(C)=C1C2(C)C`, for which the max response in the experiment on CRL-7250 was -47%; with HEK293, -66.4%; in the experiment with HaCat, -71.6%. Also, the Potency in the experiment with KB-3-1 is 0.0008 µM (active).

As for `NC(N)=Nc1nc(CSCC/C(N)=N/S(N)(=O)=O)cs1`, the compound was classed as inactive with PC49, in the experiment on TAB109, in the experiment with HEK293 and with HaCat. For the same compound, the Potency result in the experiment with SC27B, with TAB113, in the experiment on TAB165 and in the experiment on W2 was “inactive” each time. Besides, the figures for the max response in the experiment with CRL-7250 and in the experiment with KB-3-1 were -7.89% and 30.2%, respectively.

As for `CC(=Cc1ccccc1)C=C1SC(=S)N(CC(=O)O)C1=O`, the max response in the experiment on CRL-7250 is -0.535%; in the experiment on HEK293 it was -4.91%; with KB-3-1, -2.93%. Also, in the experiment with HaCat, the outcome was inactive.

Consider `Cc1ccc(Nc2cc(-c3cccc(N4C(=O)c5ccccc5C4=O)c3)ncn2)cc1NS(C)(=O)=O`, for which the outcome in the experiment with CRL-7250, in the experiment with HaCat and in the experiment on KB-3-1 was inactive. The max response was -21.5% in the experiment on HEK293 and 6.32% in the experiment on KB-3-1.

For `CC=CC(=O)N(CC)c1ccccc1C`, the max response with CRL-7250 is -6.43%; with KB-3-1, 2.01%. For the same compound, the compound was classed as inactive in the experiment on HEK293 and in the experiment with HaCat.

On to `NCCS`, for which the call with PC49, in the experiment on TAB109, in the experiment on HEK293 and in the experiment with HaCat was inactive. In addition, the Potency entry in the experiment with SC27B, in the experiment with TAB113, in the experiment on TAB165 and with W2 was “inactive” in each case. Moreover, the max response is -9.34% in the experiment on CRL-7250; -0.944% and -2.01% in the experiment on KB-3-1.

On to `Nc1ncnc2c1ncn2[C@@H]1O[C@H](CO)C[C@@H]1O`, for which the results for the max response with CRL-7250, with HEK293 and in the experiment with HaCat were -11.4%, -3.58% and -0.663%, respectively. Moreover, in the experiment with KB-3-1, the compound was classed as inactive.

Turning to `CCCCCNC(=O)N1CCC(CN(Cc2ccc(Cl)cc2)Cc2ccc([N+](=O)[O-])s2)C1` (stereo not drawn), the max response with CRL-7250 is -21%; in the experiment with HaCat, 2.36%.

With `O=C1C(Cl)=C(NCCN2CCOCC2)C(=O)c2ncccc21`, the Potency in the experiment on CRL-7250 is 9350 nM (active); in the experiment with HEK293, 13.2 µM (active); in the experiment with KB-3-1, 20.9 µM (active).

As for `CC=CCC=CCCC(=O)[C@H]1O[C@@H]1C(N)=O`, the compound was called inactive in the experiment with CRL-7250 and in the experiment with HaCat.

The record behind these values is PubChem BioAssay (NCATS).
